# G9a block – blocks human histone lysine methyltransferase G9a; Potency, µM (doses to about 102 µM), for inactives: at the top dose activity, negative = inhibition, actives largely listed as inhibitors; G9a H3K9 monomethylation, AlphaScreen, 2 h; actives 8.8% (n = 350,000); Q96KQ7; further: on the % scale 0 is the no-effect control and ±100 the full control effect; nearly all actives have a fitted effect of over 75% in size
#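 Signal arises when biotinylated H3K9 peptide, once monomethylated, bridges streptavidin donor and antibody-captured acceptor beads. Enzyme at 20 nM was preincubated 15 min with test compounds; peptide 500 nM and SAM 20 uM then reacted for 2 h.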
# BAZ2B inh – inhibitors of human BAZ2B bromodomain; Q9UIF8; AlphaScreen BAZ2B-H3K14Ac peptide displacement; Potency, µM (doses to about 114 µM), for the others: top-dose activity change, negative = inhibition, most hits filed as inhibitors; actives 4.4% (n = 360,000); AID 504333; further: on the % scale 0 is the no-effect control and ±100 the full control effect; nearly all actives have a fitted effect of over 60% in size
#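 AlphaScreen displacement: compounds (up to 110uM) incubated 30 min at room temperature with a preformed 50 nM BAZ2B/50 nM biotinylated H3K14Ac peptide complex in PBS pH 7.4 with Tween-20. Donor and acceptor beads at 10 ug/mL final added, 20 min light-protected before reading.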
# GLS inhibitor – inhibitors of human glutaminase (GLS). actives 0.21% (n = 410,000). AID 624170. O94925. GLS enzymatic activity, qHTS titration. Potency, µM (series often up to 45.5 µM), for the others: at the highest dose activity change, negative = inhibition, most hits filed as inhibitors; further: on the % scale 0 is the no-effect control and ±100 the full control effect
# Target sequence (O94925 whole entry, looked up): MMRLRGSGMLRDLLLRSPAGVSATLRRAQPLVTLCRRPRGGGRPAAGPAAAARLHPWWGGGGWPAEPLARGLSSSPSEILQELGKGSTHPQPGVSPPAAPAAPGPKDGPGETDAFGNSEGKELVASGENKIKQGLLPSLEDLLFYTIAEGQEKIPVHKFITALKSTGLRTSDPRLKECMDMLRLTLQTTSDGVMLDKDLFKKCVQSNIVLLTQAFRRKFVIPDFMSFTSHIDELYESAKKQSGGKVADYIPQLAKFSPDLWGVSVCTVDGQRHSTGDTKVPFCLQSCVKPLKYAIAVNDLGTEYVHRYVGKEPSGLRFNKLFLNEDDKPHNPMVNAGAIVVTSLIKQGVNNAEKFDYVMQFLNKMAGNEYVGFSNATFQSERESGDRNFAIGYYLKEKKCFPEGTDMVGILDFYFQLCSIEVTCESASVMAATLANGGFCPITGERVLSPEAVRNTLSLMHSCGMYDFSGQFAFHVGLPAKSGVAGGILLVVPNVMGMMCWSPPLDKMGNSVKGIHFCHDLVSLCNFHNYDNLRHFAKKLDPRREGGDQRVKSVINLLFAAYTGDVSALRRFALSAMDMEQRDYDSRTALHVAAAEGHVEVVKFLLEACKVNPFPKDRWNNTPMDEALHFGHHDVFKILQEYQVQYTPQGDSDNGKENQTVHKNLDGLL
#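 hKGA in 45 mM KH2PO4 (pH 8.2), 0.02% Tween-20 with compound, then 1mM L-Glutamine (stock as added) plus glutamate oxidase/HRP/Amplex red coupling mix. Fluorescence read initially and after 30 min at RT; signal change reflects glutamate formation.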
# HP1b binding inh – HP1-beta chromodomain-methylated histone interaction inhibition. P83916. AlphaScreen HP1-beta / biotin-H3K9me3 peptide binding. Potency, µM (highest dose often 114 µM), for inactives: at the highest dose activity change, negative = inhibition, hits mostly inhibitors. actives 0.56% (n = 390,000). AID 540317; further: nearly all actives have a fitted effect of over 70% in size
#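 HP1-beta protein (50 nM final) preincubated 30 min at room temperature with biotinylated H3(1-18)K9me3 peptide (50 nM) in PBS pH 7.4, 0.01% Tween-20, then compound added for 30 min. AlphaScreen streptavidin donor/nickel chelate acceptor beads (10 ug/mL final), 30 min dark, luminescence read.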
# JMJD2A Tudor – inhibitors of human JMJD2A Tudor domain. O75164. AlphaScreen JMJD2A-Tudor / H3K4me3 peptide binding. Potency, µM (series often up to 114 µM), for inactives: at the top dose activity change, negative = inhibition, most hits filed as inhibitors. actives 4.4% (n = 390,000). AID 504339; further: on the % scale 0 is the no-effect control and ±100 the full control effect; nearly all actives have a fitted effect of over 50% in size
# * marks the source's active call; other numbers are inactive results; ? = inconclusive; · = not tested or not shown; [ ] = another dose, or the depositor's remark. Compounds with a hit are over-represented: about 10% of the library has one in this group of screens. The call rests on the fitted dose curve; in most records, active means well fitted curve in the direction sought with a large enough effect; inconclusive means small, poorly fitted or top-dose-only effect, or another doubt; inactive means no such curve, though single readings can be large; an effect the other way counts as inactive or inconclusive. Potency means the concentration at half of the fitted maximal effect.
SMILES,G9a block,BAZ2B inh,GLS inhibitor,HP1b binding inh,JMJD2A Tudor
CC(C)C1Nc2ccc(C(=O)NCc3ccco3)cc2NC1=O (stereo unspecified),79.4µM*,-2.8%,-21.2%,3.2%,0.4%
CCCC(=O)OCC1CN(Cc2ccco2)S(=O)(=O)c2c(F)cccc2O1 (stereo unspecified),·,·,-1.2%,10.9%,-32.4%
O=C(Nc1nnc(C2CC2)o1)c1ccc(S(=O)(=O)N2CCCCC2)cc1,17.0%,56.2µM*,-0.3%,46.3%,?
CCCN1C(=O)c2cc(C(=O)O)ccc2C1O (stereo unspecified),?,56.2µM*,-13.4%,17.6%,89.1µM*
C=CCNCC(=O)Nc1sc2c(c1C(=O)Nc1ccc(OC)cc1OC)CCC2,·,-4.6%,3.4%,16.1%,-30.8%
O=C(/C(=C/O)N=Nc1ccccc1)c1ccco1,-48.5%,?,61.2%,?,?
O=C(N=C1c2ccccc2CN1c1cccc(Cl)c1)c1cccnc1,50.1µM*,-8.1%,-7.9%,49.8%,-0.3%
CS(=O)(=O)c1ccc(Cl)c(NC(=O)C2CC(=O)N(Cc3ccco3)C2)c1 (stereo unspecified),?,-4.2%,5.9%,27.7%,-2.7%
COC(=O)C1=C(C)N(Cc2ccc(OC)cc2)C(=O)/C1=C\c1ccco1,10µM*,12.6µM*,-2.8%,?,39.8µM*
O=C1c2ccccc2C(=O)N1c1cccc2ncccc12,·,·,·,·,89.1µM*
O=C(NC(=S)Nc1ccccc1N1CCCC1)c1ccc(F)cc1,31.6µM*,25.1µM*,32.6%,50.1µM*,35.5µM*
Cc1cc(C(=O)N/N=C/c2cc(N=Nc3ccccc3)ccc2O)n[nH]1,50.1µM*,-32.2%,0.1%,5.1%,?
Cn1c2ccccc2c2cc(/C=N/NC(=O)c3cc(O)cc(O)c3)ccc21,50.1µM*,35.5µM*,15.8µM*,?,56.2µM*
COc1ccc(-n2c(C)cc(C(=O)CN3C(=O)c4ccccc4C3=O)c2C)cc1,1.4%[59 µM],-35.3%,-1.8%,11.1%,-28.2%
CCn1ccnc1CN(C)C(=O)CC1C(=O)NCCN1Cc1c(F)cccc1Cl (stereo unspecified),?,-0.2%,-19.0%,44.2%,-4.3%
Cc1cc2c(c(C)c1Cl)C(c1ccc3c(c1)OCO3)CC(O)(c1ccccc1)O2 (stereo unspecified),·,·,·,17.6%,-35.2%
CC(=O)c1ccc(N2C(=O)[C@@H]3[C@H](C2=O)[C@H]2c4ccccc4C=NN2[C@@H]3C(C)=O)cc1,·,13.5%,-16.9%,31.0%,-15.2%
CCOc1ccc(NC(=O)COc2ccc(S(=O)(=O)N3CCOCC3)cc2)cc1,·,·,-7.2%,14.9%,-8.2%
COc1ccc(CCNC(=O)COC(=O)Cc2c[nH]c3ccccc23)cc1OC,·,·,-7.8%,10.8%,-16.4%
CN(C)c1ccc(-c2c(-c3ccc4c(c3)OCO4)noc2-c2ccsc2)cn1,·,-5.7%,2.4%,11.4%,-20.4%
Fc1ccc(-c2c[nH]c(=S)n2Cc2ccccc2)cc1,1.12µM*,-37.9%,?,20.5%,?
COc1cccc(N2CCN(S(=O)(=O)c3ccc(-c4ccno4)cc3OC)CC2)c1,-8.1%[59 µM],-38.2%,3.9%,-10.5%,-26.0%
COc1ccc(C(=O)/C=C/c2ccc(O)cc2)cc1,-9.2%[59 µM],-25.6%,21.4%,8.7%,-31.3%
O=C(CSc1nc2ccccc2c(=O)n1Cc1ccco1)N1CCN(c2ccccc2)CC1,14.1µM*,?,11.1%,?,-4.4%
O=C(Nc1ccc(N2CCOCC2)cc1)c1ccc2nc(-c3ccco3)c(-c3ccco3)nc2c1,?,-3.5%,2.8%,38.5%,-19.2%
SMILES,G9a block,BAZ2B inh,GLS inhibitor,HP1b binding inh,JMJD2A Tudor
C=CCOc1ccc(C=CC(=O)c2c(O)c(OC)c(OC)c(OC)c2OC)cc1,·,·,12.5%,50.1µM*,14.1µM*
CCOC(=O)N1CCc2c(sc(NCc3ccc(N(CC)CC)cc3)c2C(=O)Nc2cc(OC)ccc2OC)C1,7.08µM*,7.94µM*,7.6%,?,?
Cc1ccc(CN(C)C(=O)CSc2nnc3n2CCCCC3)c(C)c1,-6.6%[12.7 µM],9.0%,4.7%,20.7%,-10.7%
CO[C@@]1(NC(=O)Cc2cccs2)C(=O)N2C(C(=O)O)=C(COC(N)=O)CSC21 (stereo partly specified),-29.4%[2.33 µM],·,·,·,·
COC(=O)Cc1n[nH]c(=S)[nH]c1=O,0.3%[59 µM],-34.2%,-4.0%,0.3%,79.4µM*
c1coc(-c2nc3ccccn3c2Nc2ccc3c(c2)OCCO3)c1,12.6µM*,44.7µM*,9.3%,?,56.2µM*
Cc1cc(C)c(S(=O)(=O)N2CCCOC2CNC(=O)C(=O)NCCCn2ccnc2)c(C)c1 (stereo unspecified),5.4%[59 µM],?,-2.5%,19.6%,0.7%
NS(=O)(=O)c1ccc(NC(=O)CN2CCc3ccccc32)cc1,·,-3.3%,0.0%,35.6%,-3.9%
CCn1c(=O)c([N+](=O)[O-])c(N2CCN(Cc3ccc4c(c3)OCO4)CC2)c2ccccc21,31.6µM*,?,-9.7%,?,?
CCCCn1nnnc1C(c1cc2ccccc2o1)N1CCN(c2cc(C)nc3ccccc23)CC1 (stereo unspecified),·,·,0.5%,·,·
Fc1ccc2c(c1)NC(c1ccncc1)=NC(c1cccs1)=N2,-28.0%[59 µM],-36.0%,13.4%,3.9%,?
Cc1cc(C)c(OCC(=O)NCCCn2nc(C)cc2C)c(C)c1,3.7%[12.7 µM],5.6%,2.4%,31.6%,-8.1%
COc1cc(C(O)c2nc(-c3cccc(C#N)c3)cs2)ccc1F (stereo unspecified),·,·,1.9%,·,·
CCOC(=O)[C@]12CCC=C1N(CCC1=CCCCC1)C(=O)[C@H](CC(=O)N1CCN(C(=O)c3ccco3)CC1)C2,·,·,-16.4%,·,·
COc1ccc(C(=O)CSc2nncn2C)cc1,?,3.1%,11.5%,22.8%,-6.2%
COc1ccc(-c2[nH]ncc2CN2CCCC(C(=O)c3cccc(OC)c3)C2)cc1 (stereo unspecified),44.7µM*,-3.9%,3.7%,16.9%,-25.9%
Cc1ccc(NC(=S)NCc2ccc3c(c2)cc(C)n3C)c(C)c1,-28.5%,?,28.2%,?,22.4µM*
COc1ccc(-c2ccc(N(C)C)cc2)cc1C1C2C=CCCC2(C)C(=O)N1Cc1ccccc1 (stereo unspecified),·,·,·,?,8.91µM*
CCOC(=O)c1[nH]c(C)c(/C(O)=C2\C(=O)C(=O)N(CCCn3ccnc3)C2c2ccncc2)c1C (stereo unspecified),50.1µM*,?,-1.0%,21.3%,35.5µM*
Cc1cc(=O)n(CC(=O)N2CCCc3ccccc32)c2c1c(C)nn2-c1cccc(F)c1,12.5%[59 µM],-4.8%,6.8%,3.7%,-12.0%

# From PubChem
